# Reference: PubChem BioAssay AID651812 (National Center for Advancing Translational Sciences (NCATS), 2012)
# Hit rate of the full screen: of about 2,100 compounds, about 650 (31%) were called active. Another 16% or so got no clear call; they are omitted. The list shows a part of the results. A number with no mark means an inactive call. The call rests on the fitted dose curve; in most records, active means well fitted inhibition curve with a large enough effect; inconclusive means small, poorly fitted or top-dose-only effect; inactive means flat fitted curve, though single readings scatter.
# Test: qHTS for inhibitors of Vif-A3G interactions: Cherry picks; further: nearly all actives have a fitted effect of over 80% in size; on activity, negative = fluorescence increase: % of control where 0% means no effect
# Conditions: HeLa A3G-eYFP + Vif (tagged APOBEC3G with the HIV-1 protein that degrades it), 24 h; Potency: eYFP fluorescence increase; series mostly up to 36.9 µM; activity, negative = fluorescence increase: at the top concentration
# Outline: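 Cherry-picked compounds tested at several concentrations on A3G-eYFP/Vif HeLa cells for 24 hours; loss of Vif-driven degradation read as eYFP fluorescence by cytometric plate imaging, 488 nm excitation, 500-530 nm emission.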
# Potency means the concentration at half of the fitted maximal effect.
Structure (SMILES),"activity, negative = fluorescence increase",Potency
CCOC(=O)N1CCN(C(=O)c2ccccc2-c2ccccc2)CC1,-0.014%,
CCN(CC)c1ccc(/C=N/NC(=O)c2ccco2)cc1,-18.9%,
Cc1nnc(SCC(=O)NCc2ccccc2F)c2nn(-c3ccc(Cl)cc3)c(C)c12,-23.7% [at 46.1 µM],
CC1C/C(=N\NC(N)=S)c2cc(Cl)ccc2S1 (centres undefined),6.57% [at 46.1 µM],
Nc1[nH]c2cc([N+](=O)[O-])ccc2c1-c1ccccn1,,8.2 µM (active)
CN1CCN(c2nc3ccccc3nc2NS(=O)(=O)c2ccc(Br)cc2)CC1,6.19% [at 46.1 µM],
CCN(CC)c1ccc2cc(C(N)=O)c(=N)oc2c1,,23.1 µM (active)
CCc1nnc(NC(=O)CSc2nnc(-c3ccccc3O)n2-c2ccc(C)cc2C)s1,-6.03%,
COc1cc(-c2nc3ccc(C)cn3c2NCc2ccccc2)ccc1SC1CCCCC1,4.07%,
Cc1ccc(NC(=S)NC(=O)c2ccc(F)cc2)cc1S(=O)(=O)Nc1cccc(Cl)c1,3.25% [at 46.1 µM],
O=C(O)Cc1sc(NC2CCCCC2)nc1-c1ccc(Cl)cc1,-0.33% [at 46.1 µM],
CSc1ccc(/C=N/NC(=O)c2ccccc2Cl)cc1,-7%,
O=C(Cc1ccccc1)N/N=C/c1ccc(-c2ccc([N+](=O)[O-])cc2)o1,,17.7 µM (active)
CCN(CC)c1ccc(/C=C(/C#N)c2nc3ccccc3[nH]2)c(OC(C)C)c1,,0.58 µM (active)
Cc1ccc(-c2cc(NC=O)c3ncc(-c4cnn(C)c4)n3c2)cc1,-23.5%,
COc1ccc(NC(=O)C2(C)Cc3c(-c4ccc5c(c4)OCO5)ccnc3O2)cn1 (centres undefined),-0.638%,
CN(C)c1ccc(/C=C2\Cc3ccccc3C2=O)cc1,,3.26 µM (active)
CCN(CC)c1ccc(/C=C/c2ccncc2)cc1,,16.4 µM (active)
Cc1cc(C)n(-c2nnc3n2N=C(c2c[nH]c4ccccc24)CS3)n1,-5.16%,
CC1(C)Cc2c(sc3ncnc(NNC(=S)NCc4ccccc4)c23)CO1,-6.55%,
COc1ccc(/C=C2\C(=O)NC(=S)N2C(=O)c2ccc(F)cc2)cc1,,8.2 µM (active)
COc1ccc(-c2n[nH]c3c2CN(C(=O)c2ccc(OC)c(OC)c2)CC3)cc1,1.56%,

Structure (SMILES),"activity, negative = fluorescence increase",Potency
CN(C)c1ccc(/C=C2\NC(=S)N(Cc3ccccc3)C2=O)cc1,,9.94 µM (active)
O=C(N/N=C/c1cccc2ccccc12)c1cc2ccccc2o1,-0.291%,
COc1ccc2oc(=Nc3ccccc3)c(-c3nc4ccccc4[nH]3)cc2c1,-27.4% [at 46.1 µM],
COc1ccc(NC(=O)/C(C#N)=C/C=C/c2ccco2)cc1,-1.01%,
COc1cccc(/C(O)=C/c2nc3ccc(C(=O)NCCc4cccc(C)c4)cc3[nH]c2=O)c1,,11.6 µM (active)
Cc1cc(=O)oc2cc(OCC(=O)N3c4ccccc4CC3C)ccc12 (centres undefined),-14.9%,
COc1nc(-c2ccccc2)cc(-c2ccc3c(c2)OCO3)c1C#N,-8.86%,
COc1ccc(NC2=CC(=O)CC(c3ccccc3)C2)c(OC)c1 (centres undefined),0.141%,
COc1cc(/C=C(/C#N)c2nc3ccccc3[nH]2)ccc1OC(=O)c1ccco1,,3.53 µM (active)
Cc1ccc(NC2=C(Cl)C(=O)N(C3CCCCC3)C2=O)cc1,-1.75% [at 46.1 µM],
Cc1sc2ncnc(SCC(=O)NC(C)(C)C)c2c1C,0.117% [at 46.1 µM],
Cc1ccc(/C=C/c2ccc(N(C)C)cc2)[n+](C)c1,,14 µM (active)
Cc1sc2nc(SCC(=O)N3CCOCC3)[nH]c(=O)c2c1-c1ccccc1,8.43% [at 46.1 µM],
COc1ccc(N=c2oc3ccc(OC)cc3cc2-c2nc3ccccc3[nH]2)cc1,-6.38%,
CCN(CC(=O)NCc1ccc(F)cc1)C(=O)/C=C/c1ccc(OC)c(S(=O)(=O)NC(C)C)c1,-20.2%,
N#Cc1c(NC(=O)c2ccc([N+](=O)[O-])o2)sc2c1CCC2,0.738%,
C[n+]1ccc(/C=C/c2c[nH]c3ccccc23)cc1,,11.6 µM (active)
Cc1onc(-c2c(F)cccc2Cl)c1C(=O)O/N=C(\N)c1ccc([N+](=O)[O-])o1,3.83%,
COc1ccc(S(=O)(=O)Nc2cc(Sc3ncn[nH]3)c(O)c3ccccc23)cc1,-20.8%,
COc1cccc(Cn2c3ccc(NC(=O)CCc4ccc(F)cc4)cc3c(=O)n2C)c1,0.311%,
Cc1ccc(C)c(C2NC(=O)c3ccccc3N2)c1 (centres undefined),-8.21%,
CC(C)(C)C(=O)/C(=C/c1ccc(Cl)cc1)n1cncn1,1.11%,

Structure (SMILES),"activity, negative = fluorescence increase",Potency
O=c1[nH]c2ccccc2n2c(=S)[nH]nc12,-16.4% [at 46.1 µM],
Cc1ccc(S(=O)(=O)Nc2cc(-c3nn(C)c(=O)c4ccccc34)ccc2N2CCOCC2)cc1,-12.2%,
COC1=C/C(=C/c2c(N)n3nc(-c4ccc(C)cc4)sc3nc2=O)C=CC1=O,,14.6 µM (active)
CCOC(=O)c1c(CN(CC)CC)n(-c2ccccc2)c2ccc(O)cc12,-3%,
O=C1c2cccc3c(N4CCCCC4)ccc(c23)C(=O)N1c1ccccc1O,,1.3 µM (active)
COc1ccccc1NC1=NC(c2ccc(Cl)cc2)N=C(N)N1 (centres undefined),-5.12%,
COc1ccc(NC(=O)CSc2nc3c(oc4ccccc43)c(=O)n2Cc2ccco2)cc1Cl,,14.6 µM (active)
COc1cc(N2CCCC2)c(OC)cc1/C=C(/C#N)c1ccc(F)cc1,,18.4 µM (active)
CC1CC(C)CN(CC(=O)c2c[nH]c3ccccc23)C1 (centres undefined),,18.4 µM (active)
CCN(CC)c1ccc(/C=C/c2ccnc3ccccc23)cc1,,23.1 µM (active)
O=c1[nH]c(NCc2ccco2)nnc1Cc1ccccc1Cl,-11.5%,
N#Cc1c(C(F)(F)F)cc(-c2cccs2)nc1SCC(=O)Nc1cccc(C(F)(F)F)c1,,18.4 µM (active)
Cc1cc(C(=O)N/N=C/c2ccc3c(c2)OCO3)c2ccccc2n1,-8.89%,
CCN(CC)c1ccc(/C=C/C(=O)c2ccc(Br)cc2)cc1,,25.9 µM (active)
COc1ccc(Cl)cc1NC(=O)CN(C)CC(=O)Nc1ccccc1N1CCOCC1,-10.8%,
Cc1ccc2c(c1)sc(-c1ccc(N(C)C)cc1)[n+]2C,,20.6 µM (active)
CC[n+]1c(/C=C/N(C)c2ccccc2)oc2ccc(F)cc21,,17.7 µM (active)
CNC(=S)N/N=C(\C)c1ccc(Cl)s1,-0.736% [at 46.1 µM],
CCN(CC)c1ccc2cc(-c3nc(-c4cc(OC)c(OC)c(OC)c4)no3)c(=O)oc2c1,,0.58 µM (active)
Cc1cc(-c2nc(C)c(C(=O)NN)s2)no1,-0.0599%,
